Source: PubChem BioAssay AID1159580 (chemical genetic matrix, 2015)
The campaign covered roughly 5,500 compounds. About 2,000 (36%) were called active. Roughly 18% stayed inconclusive and do not appear here. No stated cut-off is given here; in the data, active means normalized growth mostly below about 0.91 (no sharp cut-off); inconclusive means no clear call, values can overlap the other calls; inactive means mostly above about 0.92. Some of the results follow.

Experiment: chemical genetic growth profiling, strain panel (AID 1159580);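 further: tested at 20 µM; growth read once vehicle control cultures reached saturation at 30 °C; 1 = growth at the plate median or of vehicle wells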
Details: S. cerevisiae deletion strains, growth OD
[1] = locus YHR030C, strain SLT2, stronger effect = lower value
[2] = locus YHR079C, strain IRE1, stronger effect = lower value
[3] = locus YJL095W, strain BCK1, stronger effect = lower value
[4] = locus YJR066W, strain TOR1, stronger effect = lower value
[5] = locus YLR113W, strain HOG1, stronger effect = lower value
[6] = locus YNL183C, strain NPR1, stronger effect = lower value
[7] = locus YOR231W, strain MKK1, stronger effect = lower value
[8] = locus YPL256C, strain CLN2, stronger effect = lower value
[9] = locus YAL040C, strain CLN3, stronger effect = lower value
[10] = locus YCL061C, strain MRC1 (second series), stronger effect = lower value
[11] = locus YDR150W, strain NUM1, stronger effect = lower value
[12] = locus YDR363W, strain ESC2, stronger effect = lower value
[13] = locus YER002W, strain NOP16, stronger effect = lower value
[14] = locus YGR078C, strain PAC10, stronger effect = lower value
[15] = locus YJR075W, strain HOC1, stronger effect = lower value
[16] = locus YMR263W, strain SAP30, stronger effect = lower value
[17] = locus YNL128W, strain TEP1, stronger effect = lower value
[18] = locus YNL153C, strain GIM3, stronger effect = lower value
[19] = locus YNL175C, strain NOP13, stronger effect = lower value
[20] = locus YNL197C, strain WHI3, stronger effect = lower value
[21] = locus YNL224C, strain SQS1, stronger effect = lower value
[22] = locus YNL322C, strain KRE1, stronger effect = lower value
[23] = locus YOR083W, strain WHI5 (second series), stronger effect = lower value
[24] = locus YMR307W, strain GAS1, stronger effect = lower value

Measured: normalized growth

Cc1cc2c(s1)Nc1ccccc1N=C2N1CCN(C)CC1
inactive: [1] 0.975 | [2] 0.976 | [3] 1.01 | [4] 0.944 | [5] 1.05 | [6] 0.969 | [7] 1 | [8] 1.03

Cc1ccc2c(c1)C(N1CCN(C)CC1)=Nc1cccnc1N2
inactive: [9] 0.99 | [10] 0.989 | [11] 0.986 | [12] 1.02 | [13] 1 | [14] 0.983 | [15] 1 | [16] 0.982 | [17] 1.09 | [18] 0.998 | [19] 0.997 | [20] 0.988 | [21] 1.01 | [22] 0.988 | [23] 0.991

COCC1=C(C(=O)OC(C)OC(=O)OC(C)C)N2C(=O)[C@@H](NC(=O)/C(=N\OC)c3csc(N)n3)[C@H]2SC1 (stereo partly specified)
inactive: locus YAL021C, strain ccr4, stronger effect = lower value 0.98 | locus YAL026C, strain drs2, stronger effect = lower value 0.967 | locus YAL030W, strain snc1, stronger effect = lower value 0.982 | locus YBL061C, strain skt5, stronger effect = lower value 0.968 | locus YBR009C, strain hhf1, stronger effect = lower value 0.96 | locus YBR023C, strain chs3, stronger effect = lower value 0.982 | locus YBR171W, strain sec66, stronger effect = lower value 0.968 | locus YBR231C, strain swc5, stronger effect = lower value 0.967 | locus YBR279W, strain paf1, stronger effect = lower value 0.98 | locus YCL011C, strain gbp2, stronger effect = lower value 0.973 | locus YCL016C, strain dcc1, stronger effect = lower value 0.982 | locus YCL061C, strain MRC1, stronger effect = lower value 0.981 | locus YCL069W, strain vba3, stronger effect = lower value 0.976 | locus YCR088W, strain abp1, stronger effect = lower value 0.97 | locus YDL005C, strain med2, stronger effect = lower value 0.966 | locus YDL040C, strain nat1, stronger effect = lower value 0.977 | locus YDR001C, strain nth1, stronger effect = lower value 0.97 | locus YDR069C, strain doa4, stronger effect = lower value 0.971 | locus YDR137W, strain rgp1, stronger effect = lower value 0.93 | locus YDR159W, strain sac3, stronger effect = lower value 0.95 | locus YDR195W, strain ref2 0.927 | locus YDR297W, strain sur2, stronger effect = lower value 0.979 | locus YDR334W, strain swr1, stronger effect = lower value 0.976 | locus YDR335W, strain msn5, stronger effect = lower value 0.987 | locus YDR392W, strain spt3, stronger effect = lower value 0.919 | locus YEL003W, strain gim4, stronger effect = lower value 0.984 | locus YEL037C, strain rad23, stronger effect = lower value 0.969 | locus YEL061C, strain CIN8 (second series), stronger effect = lower value 0.971 | locus YER015W, strain faa2, stronger effect = lower value 0.98 | locus YER016W, strain bim1, stronger effect = lower value 0.98 | locus YER111C, strain swi4, stronger effect = lower value 0.972 | locus YER155C, strain BEM2 (second series), stronger effect = lower value 0.972 | locus YFR010W, strain ubp6, stronger effect = lower value 0.964 | locus YGL167C, strain pmr1, stronger effect = lower value 0.967 | locus YGL173C, strain kem1, stronger effect = lower value 0.968 | locus YGL227W, strain vid30, stronger effect = lower value 0.96 | locus YGL240W, strain doc1, stronger effect = lower value 0.981 | locus YGL253W, strain hxk2, stronger effect = lower value 0.986 | locus YHR013C, strain ard1, stronger effect = lower value 0.976 | locus YHR027C, strain rpn1, stronger effect = lower value 0.985 | [1] 0.968 | [2] 0.999 | locus YHR142W, strain chs7, stronger effect = lower value 0.982 | locus YJL092W, strain hpr5, stronger effect = lower value 0.972 | locus YJL095W, strain BCK1 (second series), stronger effect = lower value 0.989 | [3] 0.977 | locus YJL115W, strain asf1, stronger effect = lower value 0.966 | locus YJL129C, strain trk1, stronger effect = lower value 0.974 | locus YJL154C, strain vps35, stronger effect = lower value 0.976 | locus YJL164C, strain tpk1, stronger effect = lower value 0.998 | locus YJL166W, strain qcr8, stronger effect = lower value 0.998 | locus YJL187C, strain SWE1, stronger effect = lower value 0.982 | [4] 0.927 | locus YKL160W, strain elf1, stronger effect = lower value 0.994 | locus YKR026C, strain gcn3, stronger effect = lower value 0.962 | locus YKR091W, strain srl3, stronger effect = lower value 0.981 | locus YLL001W, strain dnm1, stronger effect = lower value 0.976 | locus YLL026W, stronger effect = lower value 0.971 | locus YLL041C, strain sdh2, stronger effect = lower value 0.992 | locus YLR027C, strain aat2, stronger effect = lower value 0.979 | [5] 0.943 | locus YLR221C, strain rsa3, stronger effect = lower value 0.997 | locus YLR258W, strain gsy2, stronger effect = lower value 0.978 | locus YLR262C, strain YPT6 (second series), stronger effect = lower value 0.987 | locus YLR320W, strain mms22, stronger effect = lower value 0.983 | locus YLR342W, strain FKS1, stronger effect = lower value 0.973 | locus YLR357W, strain rsc2, stronger effect = lower value 0.929 | locus YLR370C, strain arc18, stronger effect = lower value 0.956 | locus YLR384C, strain iki3, stronger effect = lower value 0.976 | locus YML120C, strain ndi1, stronger effect = lower value 0.967 | locus YMR058W, strain fet3, stronger effect = lower value 0.981 | locus YMR125W, strain sto1, stronger effect = lower value 0.926 | locus YMR129W, stronger effect = lower value 0.97 | locus YMR205C, strain PFK2, stronger effect = lower value 0.937 | locus YMR231W, strain pep5, stronger effect = lower value 0.967 | locus YNL071W, strain lat1, stronger effect = lower value 0.986 | [6] 0.945 | locus YNL209W, strain ssb2, stronger effect = lower value 0.986 | locus YNL248C, strain rpa49, stronger effect = lower value 0.99 | locus YNL322C, strain KRE1 (second series), stronger effect = lower value 0.982 | locus YNR049C, strain mso1, stronger effect = lower value 0.98 | locus YOR001W, strain rrp6, stronger effect = lower value 0.978 | locus YOR070C, strain gyp1, stronger effect = lower value 0.976 | locus YOR080W, strain dia2, stronger effect = lower value 0.967 | locus YOR083W, strain WHI5, stronger effect = lower value 0.993 | locus YOR106W, strain vam3, stronger effect = lower value 0.983 | [7] 0.973 | locus YOR265W, strain rbl2, stronger effect = lower value 0.982 | locus YOR270C, strain vph1, stronger effect = lower value 0.951 | locus YOR290C, strain snf2, stronger effect = lower value 0.962 | locus YPL051W, strain arl3, stronger effect = lower value 0.994 | locus YPL078C, strain atp4, stronger effect = lower value 0.986 | locus YPL106C, strain sse1, stronger effect = lower value 0.982 | locus YPL240C, strain hsp82, stronger effect = lower value 0.99 | [8] 0.974

CCCN1CCCC2Cc3[nH]ncc3CC21 (stereo unspecified)
inactive: [9] 0.972 | [10] 1 | [11] 0.995 | [12] 1.02 | [13] 0.992 | [14] 0.997 | locus YGR229C, strain SMI1, stronger effect = lower value 0.989 | [15] 1 | [16] 0.997 | [24] 0.992 | [17] 0.989 | [18] 1.1 | [19] 0.994 | [20] 0.992 | [21] 0.98 | [22] 1.02 | [23] 0.986 | locus YPL241C, strain CIN2, stronger effect = lower value 1

CC(C)NP(=O)(NC(C)C)OP(=O)(NC(C)C)NC(C)C
inactive: [9] 0.983 | [10] 1 | [12] 0.998 | [13] 0.995 | [14] 0.991 | [15] 1.01 | [16] 0.991 | [24] 0.995 | [17] 0.99 | [19] 0.991 | [20] 0.995 | [21] 0.991 | [22] 1.01 | [23] 0.991 | locus YPL055C, strain LGE1, stronger effect = lower value 1.01
